In PubChem BioAssay:
Inconclusive results are not listed. The source made the active and inactive calls.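 Rule for the calls, unless noted: active = cell viability at or below a set limit in both duplicate runs, the limit being the all-compound median minus 4 SD (cut at about 23% in these data, passing the limit was not always enough); inconclusive = no clear call, values can overlap the other calls; inactive = the rest.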

Experiments:
[1] = Her2 expression decrease, cell viability multiplex – SKBR3 breast tumor cells, AlphaScreen, ATP viability, primary screen (AID 461;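 active = Her2 level under about 52% in both replicate screens, with viability over 70% of control, limit read from the data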;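 for Her2 level: lower value means less Her2 protein in the cells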;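 for viability: percent of carrier control wells set as 100% viability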); details: SKBR3 Her2 protein level, 18-24 h, measured here: SKBR3 viability, ATP luminescence, at 10 µM
[2] = target: Receptor tyrosine-protein kinase erbB-2 (Homo sapiens) (UniProt P04626); experiment: as above; details: 18-24 h, at 10 µM, stronger effect = lower value
[3] = reduced viability of SK-BR-3 breast cancer cells – cell-based, 24 h, human, pilot screen (AID 572;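 active = viability at or below 10% of carrier control in both of two separate runs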;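 note: compound exposure lasted between 18 and 24 h rather than exactly 24 h; 100% = carrier-treated control wells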); details: SK-BR-3 viability, CellTiter-Glo luminescence, at 10 µM, stronger effect = lower value
[4] = HUVEC growth inhibition – cell-based, human, primary screen (AID 575;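 active = viability at or below 30% in both replicate assays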;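 note: 100% = median of untreated cell wells with 0.1% DMSO on each plate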); details: HUVEC proliferation, CellTiter-Glo luminescence, 72 h; at 10 µM; stronger effect = lower value
[5] = H69AR cell proliferation blockers – human, duplicate replicates, primary screen (AID 580;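 active = viability at or under a set limit in both replicates, limit being median viability minus 3 SD, cut at about 48% in these data, passing the limit was not always enough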;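 note: 100% = mean luminescence of untreated wells and 0% = no signal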); details: H69AR lung tumor cells viability, ATP luminescence, 72 h; at 10 µM; stronger effect = lower value
[6] = MRP1 drug-resistance reversers in H69AR cells – cell-based, doxorubicin co-treatment, pilot screen (AID 601;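 active = viability loss from added drug above about 55%, and viability with drug at most 40%, in both replicates, limit read from the data, passing the limit was not always enough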); details: CellTiter-Glo, 72 h, at 10 µM; for differential viability (reversal): stronger effect = higher value
[7] = yeast transport mutant growth inhibition pilot in 384-well plates, post-Golgi transport modulator project (AID 636; in the data active = inhibition above about 31%); details: absorbance 615 nm, about 18 h, stronger effect = higher value
[8] = growth suppression of yeast trafficking mutant, preliminary HTS, modulators of trafficking downstream of Golgi apparatus project, 1536-format plate, OD 615 nm (AID 637; in the data active = inhibition above about 30%); details: yeast transport mutant growth, absorbance 615 nm, 18 h; stronger effect = higher value
[9] = S. cerevisiae growth inhibition in permissive medium (OD615), pilot counter-assay for S. cerevisiae lifespan shortening project, permissive growth control (AID 705;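 active = growth inhibition above 25% in both replicates, a cutoff set 3 SD above the mean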); details: OD615, 24 h, at 10 µM, stronger effect = higher value
[10] = S. cerevisiae growth inhibition in restrictive medium, OD615, pilot screen, restrictive growth control, yeast lifespan reduction project (AID 706;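 active = growth inhibition above a set limit, 3 SD over mean compound inhibition, in both replicates, cut at about 43% in these data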;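 note: modified DeaD lifespan yeast strain shifted to restrictive glucose medium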); details: OD615, 48 h, at 10 µM, stronger effect = higher value
[11] = doxorubicin toxicity protection in MRP-1 cells – H69AR cells, CellTiter-Glo, duplicate, MRP-1 activator project, pilot screen (AID 807;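 active = viability increase at or above a cutoff of the median across tested compounds plus 3 SD, cut at about 8.5% in these data, passing the limit was not always enough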;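 note: compound pretreatment 18-22 h then 72 h combined with doxorubicin; 0% = doxorubicin alone and 100% = vehicle without doxorubicin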); details: H69AR viability with doxorubicin, CellTiter-Glo luminescence; at 10 µM; stronger effect = higher value
[12] = viability of HCT116 without oncogenic beta-catenin – human colon tumor cells, pilot screen (AID 823); details: HCT116 beta-catenin knockout viability, CellTiter-Glo, 60 h; at 10 µM; stronger effect = lower value;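 note: 0% = wells killed by 20 µM Hyamine and 100% = untreated DMSO cell wells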
[13] = viability of PTEN-null HCT116 cells – cell-based, HCT116 clonal line, CellTiter-Glo, pilot screen (AID 824;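 active = viability at or below 27.92% in each of two runs, the all-compound median minus 4 SD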;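 note: 0% = 20 µM Hyamine control and 100% = vehicle cell control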); details: HCT116 PTEN-deleted viability, 60 h, at 10 µM, stronger effect = lower value
[14] = RAM pathway blockade in budding yeast – dse1pr::URA3 reporter, 5-FOA selection, pilot screen (AID 869;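 active = inhibition over a set limit, the all-compound mean plus 3 SD, in both replicate runs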;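 note: 0% = DMSO wells with no growth and 100% = 10 µM 1-NA-PP1 with full growth; RAM network block rescues cells from 5-FOA so hits raise OD615 growth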); details: S. cerevisiae dse1pr::URA3 5-FOA growth, OD615, 2 d; at 10 µM; stronger effect = higher value; strain carries analog-sensitive mutant Cbk1 kinase
[15] = RAM signaling pathway blockade in yeast – S. cerevisiae, Pdr1DBD-CYC8 efflux-inhibited sensitized strain, primary screen (AID 1298;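 active = RAM network inhibition above 8.4% in each of two replicates, 3 SD over the compound average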;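 note: 0% = DMSO untreated cells without growth and 100% = 10 µM 1-NA-PP1 full growth; higher means more yeast growth rescued from 5-FOA killing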); details: S. cerevisiae cbk1-as DSE1-URA3 strain, 5-FOA growth OD615, 2 d; at 50 µM; stronger effect = higher value
[16] = H69AR cells + 2 uM doxorubicin, measured here: viability with 2 uM doxorubicin, stronger effect = lower value
[17] = H69AR cells, compound alone cytotoxicity

Receptor tyrosine-protein kinase erbB-2 (Homo sapiens), sequence (P04626 whole entry, looked up): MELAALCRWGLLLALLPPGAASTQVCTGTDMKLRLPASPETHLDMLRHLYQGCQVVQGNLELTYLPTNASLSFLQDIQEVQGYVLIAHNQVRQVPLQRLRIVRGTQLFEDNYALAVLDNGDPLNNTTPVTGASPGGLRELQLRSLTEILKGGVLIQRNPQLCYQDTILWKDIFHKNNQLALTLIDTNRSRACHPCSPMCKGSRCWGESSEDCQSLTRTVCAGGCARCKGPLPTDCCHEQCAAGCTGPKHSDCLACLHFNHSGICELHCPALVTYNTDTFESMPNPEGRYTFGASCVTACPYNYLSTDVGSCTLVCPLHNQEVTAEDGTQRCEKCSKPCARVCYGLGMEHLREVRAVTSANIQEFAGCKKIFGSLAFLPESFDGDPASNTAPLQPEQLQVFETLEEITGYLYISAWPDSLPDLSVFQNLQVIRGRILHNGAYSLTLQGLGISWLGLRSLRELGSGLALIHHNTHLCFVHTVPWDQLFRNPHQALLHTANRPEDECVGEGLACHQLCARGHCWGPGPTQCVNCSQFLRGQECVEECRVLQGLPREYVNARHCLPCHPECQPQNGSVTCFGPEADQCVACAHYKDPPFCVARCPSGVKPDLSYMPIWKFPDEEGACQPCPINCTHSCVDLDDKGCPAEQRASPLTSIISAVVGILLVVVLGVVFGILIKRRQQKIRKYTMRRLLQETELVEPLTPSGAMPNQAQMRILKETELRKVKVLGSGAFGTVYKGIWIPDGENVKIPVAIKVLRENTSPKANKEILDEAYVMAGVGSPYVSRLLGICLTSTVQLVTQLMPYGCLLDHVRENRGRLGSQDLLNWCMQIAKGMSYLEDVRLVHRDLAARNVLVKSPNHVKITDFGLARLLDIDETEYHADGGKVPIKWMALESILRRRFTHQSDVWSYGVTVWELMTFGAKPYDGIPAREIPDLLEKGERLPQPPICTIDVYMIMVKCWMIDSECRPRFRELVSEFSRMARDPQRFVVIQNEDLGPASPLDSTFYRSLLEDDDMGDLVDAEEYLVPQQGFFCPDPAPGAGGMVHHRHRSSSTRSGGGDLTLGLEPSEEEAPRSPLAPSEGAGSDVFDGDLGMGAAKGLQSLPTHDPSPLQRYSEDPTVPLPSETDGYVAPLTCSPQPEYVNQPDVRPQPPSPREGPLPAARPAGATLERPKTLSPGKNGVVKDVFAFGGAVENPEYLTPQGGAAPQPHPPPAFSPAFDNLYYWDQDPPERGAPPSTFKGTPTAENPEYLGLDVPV

Compound	viability [1]	Her2 level [2]	viability [3]	viability [4]	viability [5]	differential viability (reversal) ([6]; H69AR cells + 2 uM doxorubicin)	viability [6, 16]	viability [6, 17]	inhibition [7]	inhibition [8]	growth inhibition [9]	growth inhibition [10]	viability increase [11]	viability [12]	viability [13]	inhibition [14]	RAM network inhibition [15]
COc1ccc(-c2nnc(SCC(=O)N3CCOCC3)o2)cc1OC	91%	96% (inactive)	91% (inactive)	89.4% (inactive)	96.1% (inactive)	3.41% (inactive)	92.7%	96.1%	-1.2% (inactive)	-6.89% (inactive)	1.14% (inactive)	-3.02% (inactive)	-1.32% (inactive)	103% (inactive)	110% (inactive)	1.16% (inactive)	1.27% (inactive)
COC(=O)c1ccc(NC(=O)CN2CCCC2)cc1	107%	97.5% (inactive)	107% (inactive)	104% (inactive)	99.9% (inactive)	0.64% (inactive)	99.2%	99.9%	-2% (inactive)	-1.13% (inactive)	-4.15% (inactive)	-3.12% (inactive)	-0.69% (inactive)	98% (inactive)	102% (inactive)	0.115% (inactive)	0.47% (inactive)
Cc1cc(C)c(NC(=O)Cn2cc3c(n2)CCCC3)c(C)c1	87.5%	103% (inactive)	87.5% (inactive)	104% (inactive)	96.5% (inactive)	-3.94% (inactive)	100%	96.5%	-6% (inactive)	5.74% (inactive)	6.13% (inactive)	12.4% (inactive)	-0.84% (inactive)	109% (inactive)	94.9% (inactive)	2.3% (inactive)	4.34% (inactive)
COc1cc(NC(=O)c2nccnc2C(=O)O)cc(OC)c1	98%	107% (inactive)	98% (inactive)	95.7% (inactive)	109% (inactive)	18.3% (inactive)	90.6%	109%	-7.6% (inactive)	-2.3% (inactive)	-8.21% (inactive)	-1.48% (inactive)	-1.6% (inactive)	96.1% (inactive)	95% (inactive)	2.17% (inactive)	-0.31% (inactive)
O=C(Cn1nc(Cc2cccnc2)c2ccccc2c1=O)Nc1ccc2c(c1)OCO2	87%	96.5% (inactive)	87% (inactive)	84.5% (inactive)	85.2% (inactive)	9.09% (inactive)	76.2%	85.2%	-4.8% (inactive)	-0.67% (inactive)	0.565% (inactive)	7.93% (inactive)	2.16% (inactive)	99% (inactive)	106% (inactive)	0.975% (inactive)	2.81% (inactive)
Cc1ccc(C2CC(c3ccc(C)cc3)n3nc(N)nc3N2)cc1 (stereo not drawn)	95%	109% (inactive)	95% (inactive)	102% (inactive)	88.5% (inactive)	-8.68% (inactive)	97.1%	88.5%	-1.79% (inactive)	-1% (inactive)	1.83% (inactive)	12.3% (inactive)	-0.92% (inactive)	96.7% (inactive)	93.1% (inactive)	1.34% (inactive)	1.75% (inactive)
O=S(=O)(c1ccccc1)N1CCN(S(=O)(=O)c2ccccc2)C1	83.5%	102% (inactive)	83.5% (inactive)	97.5% (inactive)	95.8% (inactive)	7.07% (inactive)	88.7%	95.8%	-3.21% (inactive)	-4.5% (inactive)	-7.65% (inactive)	6.15% (inactive)	-1.27% (inactive)	93.8% (inactive)	93.5% (inactive)	-0.14% (inactive)	3.22% (inactive)
CCOn1c(=O)c(=O)n(OCc2ccccc2)c2ccccc21	86.5%	88% (inactive)	86.5% (inactive)	78.5% (inactive)	83.6% (inactive)	9.08% (inactive)	74.5%	83.6%	-2.05% (inactive)	-6.33% (inactive)	-14% (inactive)	-6.63% (inactive)	-3.35% (inactive)	95.8% (inactive)	92% (inactive)	2.35% (inactive)	3.12% (inactive)
O=C(Nc1cccnc1)Nc1ccccn1	100%	100% (inactive)	100% (inactive)	105% (inactive)	96.9% (inactive)	9.92% (inactive)	87%	96.9%	-1.69% (inactive)	-2.33% (inactive)	-2.38% (inactive)	-0.12% (inactive)	-0.73% (inactive)	99.8% (inactive)	92.9% (inactive)	0.185% (inactive)	0.51% (inactive)
Cn1c(SCC(=O)Nc2ccc(F)cc2)nnc1-c1cccnc1	93%	106% (inactive)	93% (inactive)	96.5% (inactive)	104% (inactive)	12.8% (inactive)	90.8%	104%	-3.87% (inactive)	-2.5% (inactive)	-8.06% (inactive)	0.86% (inactive)	2.18% (inactive)	104% (inactive)	101% (inactive)	0.43% (inactive)	4.04% (inactive)
COC(=O)COc1cccc(NC(=O)COc2ccccc2)c1	99.5%	122% (inactive)	99.5% (inactive)	90.7% (inactive)	96.5% (inactive)	3.21% (inactive)	93.2%	96.5%	-0.13% (inactive)	-7.33% (inactive)	-12.5% (inactive)	3.51% (inactive)	-0.74% (inactive)	97.2% (inactive)	93.7% (inactive)	1.66% (inactive)	2.45% (inactive)
CC1CCN(c2oc(-c3ccccc3F)nc2C#N)CC1	82%	95% (inactive)	82% (inactive)	78.7% (inactive)	92% (inactive)	7.56% (inactive)	84.5%	92%	-2.27% (inactive)	2.79% (inactive)	-14.9% (inactive)	-13.1% (inactive)	0.34% (inactive)	89.4% (inactive)	88.9% (inactive)	0.425% (inactive)	2.79% (inactive)
CC(=O)c1c(OC(=O)c2ccco2)c2ccccc2n1C	91%	102% (inactive)	91% (inactive)	74.6% (inactive)	75.3% (inactive)	-8.43% (inactive)	83.8%	75.3%	-0.64% (inactive)	-8.83% (inactive)	-14.2% (inactive)	-7.23% (inactive)	-4.82% (inactive)	75.1% (inactive)	91.3% (inactive)	0.15% (inactive)	1.13% (inactive)
CCC(C)NC(=O)CS(=O)(=O)Cc1nc(-c2cccc(OC)c2)oc1C (stereo not drawn)	80.5%	98% (inactive)	80.5% (inactive)	97.6% (inactive)	91.4% (inactive)	-8.61% (inactive)	100%	91.4%	-2% (inactive)	-0.66% (inactive)	3.02% (inactive)	9.5% (inactive)	0.02% (inactive)	91.9% (inactive)	93.5% (inactive)	0.02% (inactive)	3.92% (inactive)
COC(=O)CCCCC(=O)C1C(=O)CC(C)(C)C(C(=O)OC)C1=O (stereo not drawn)	91.5%	118% (inactive)	91.5% (inactive)	91.2% (inactive)	91.7% (inactive)	-3.76% (inactive)	95.5%	91.7%	2.08% (inactive)	-8% (inactive)	-15.7% (inactive)	-6.2% (inactive)	-1.69% (inactive)	94.4% (inactive)	93.6% (inactive)	1.31% (inactive)	-0.78% (inactive)
CCn1c(SCC(=O)Nc2ccc(Cl)cc2)nnc1C1CC1	92.5%	95.5% (inactive)	92.5% (inactive)	84.2% (inactive)	74.7% (inactive)	11.1% (inactive)	63.7%	74.7%	-2.27% (inactive)	1.67% (inactive)	5.96% (inactive)	1.14% (inactive)	-4.1% (inactive)	102% (inactive)	97.8% (inactive)	0.85% (inactive)	3.74% (inactive)
COc1cc(/C=N/n2cnnc2)ccc1OCC(=O)N1CCOCC1	84%	93.5% (inactive)	84% (inactive)	99.5% (inactive)	93% (inactive)	-6.64% (inactive)	99.6%	93%	-0.9% (inactive)	-1.17% (inactive)	-6.31% (inactive)	-6.25% (inactive)	-2.75% (inactive)	104% (inactive)	98.9% (inactive)	2.55% (inactive)	6.03% (inactive)
O=C(NCc1ccc2c(c1)OCO2)C1CCC(CNc2c(N3CCCCC3)c(=O)c2=O)CC1 (stereo not drawn)	92.5%	106% (inactive)	92.5% (inactive)	94% (inactive)	98.9% (inactive)	7% (inactive)	91.9%	98.9%	0.64% (inactive)	-2.17% (inactive)	-2.47% (inactive)	4.78% (inactive)	-2.93% (inactive)	94.6% (inactive)	88.9% (inactive)	1% (inactive)	-0.46% (inactive)
COc1ccc(NC(=O)CSc2nnc(Cc3cccn3C)n2-c2ccc(F)cc2)cc1OC	86%	92.5% (inactive)	86% (inactive)	104% (inactive)	94.7% (inactive)	0.655% (inactive)	94%	94.7%	0.38% (inactive)	3.17% (inactive)	3.84% (inactive)	1.52% (inactive)	-3.01% (inactive)	94.5% (inactive)	94.2% (inactive)	1.43% (inactive)	2.95% (inactive)
